AddAB inh: growth inhibition of E. coli expressing H. pylori AddAB, primary screen, AddAB inhibitor project, absorbance; 330,000 tested, 0.29% active; inhibition, % at 11.9 µM; AID 435030, 2010; in the data active = inhibition above about 12%;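 note: 0% = vehicle wells of infected cells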
phage Ecoli inh: growth loss of phage-infected E. coli, primary screen, RecBCD inhibitor project, absorbance, with phage, HTS; inhibition, % at 11.9 µM; 360,000 tested, 0.26% active; AID 651602, 2012; in the data active = inhibition above about 11%
E coli growth-1: E. coli V3065 growth inhibition, primary screen, counter-screen for AddAB inhibitor project, absorbance, OD600 | inhibition, % at 11.9 µM | AID 449728, 2010 | 18 h | 330,000 tested, 0.27% active;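 active = inhibition above the campaign's mean inhibition across all tested compounds plus 3 SD, cut at about 9.9% in these data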;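 note: uninfected addAB+ strain grown without phage in ampicillin broth; 0% = DMSO wells and 100% = ciprofloxacin 0.95 µg/ml wells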
Tat export inh: E. coli Tat export inhibitors, primary screen, MC4100, TorA-mCherry reporter, fluorescence, single point; inhibition, % at 10 µM; 340,000 tested, 0.036% active;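 active = mean replicate inhibition at least 50% and at least half of replicates individually reaching 50%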;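 note: exported cargo escapes ClpAP degradation while cytoplasmic cargo is degraded and loses fluorescence; 0% = median of neutral control wells and 100% = median of NaSCN control wells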
E coli growth-2: E. coli growth inhibition, primary screen, OD600; Escherichia coli growth, 23 h; active compounds read low; OD600 absorbance (no concentration beside the values); 330,000 tested, 0.21% active; AID 1053175, 2014;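 active = OD600 absorbance below the run mean of sample wells minus 3.6 SD, in any replicate, cut at about 0.56 in these data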
AddAB confirm: growth loss of phage-infected E. coli expressing H. pylori AddAB, confirmation, AddAB inhibitor project, absorbance, E. coli V3065, T4 phage, triplicate | shares compounds with AddAB inh | OD; T4 phage with gene 2 nonsense mutations | inhibition, % at 11.9 µM | 880 tested, 64% active | AID 488942, 2010;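 active = mean inhibition above a set limit taken from the earlier primary screen, cut at about 13% in these data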;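 note: higher means less bacterial growth since AddAB block lets phage replicate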
RecBCD counter: growth loss of RecBCD+ E. coli with mutant T4 phage, counter-screen for AddAB inhibitor project, absorbance, V66 E. coli; 880 tested, 73% active; inhibition, % at 11.9 µM; AID 488955, 2010; shares compounds with AddAB inh; OD growth;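 active = mean inhibition above the mean of solvent-only control wells plus 3 SD, cut at about 4% in these data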;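 note: optical density read after an 18 h incubation at 37 °C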
Bact viability: bacterial viability inhibition counter-screen, confirmation, counter-screen for AddAB inhibitor project, absorbance | shares compounds with AddAB inh | absorbance (AddAB counterscreen) | inhibition, % at 11.9 µM | 880 tested, 35% active | AID 488956, 2010; in the data active = inhibition above about 25%
RecBCD conf: growth loss of phage-infected RecBCD+ E. coli, confirmation, RecBCD inhibitor project, absorbance, E. coli V66, T4 gene 2 phage | E. coli V66 + T4 2- phage, growth OD | 890 tested, 45% active | shares compounds with phage Ecoli inh | inhibition, % at 11.9 µM;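 active = mean inhibition over triplicates exceeding the hit threshold derived in the original primary screen, cut at about 11% in these data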
Ecoli viability: E. coli viability inhibition, counter-screen for RecBCD inhibitor project, absorbance, high throughput; shares compounds with phage Ecoli inh; AID 651983, 2013; 890 tested, 29% active; inhibition, % at 11.9 µM; absorbance (OD) growth; in the data active = inhibition above about 20%;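 note: E. coli strain V66 grown with compound alone and no phage infection; 0% = bacteria with DMSO vehicle only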
AddAB phage OD: growth loss of phage-infected AddAB-carrying E. coli, confirmation, counter-screen for RecBCD inhibitor project, absorbance, E. coli V3065, T4 phage; shares compounds with phage Ecoli inh; inhibition, % at 11.9 µM; AID 651984, 2013; E. coli expressing H. pylori AddAB + T4 phage, OD growth; gene 2 mutant T4, recBCD-deleted host; 890 tested, 45% active;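 active = mean inhibition above the solvent-only control wells' mean plus 3 SD, cut at about 22% in these data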;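 note: higher means less bacterial growth from phage killing when AddAB is blocked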
The depositor's hits bear a star; / = not tested or not shown. Most compounds without a hit are left out; they make up all but 0.5% or so of the library.

SMILES	AddAB inh	phage Ecoli inh	E coli growth-1	Tat export inh	E coli growth-2	RecBCD conf	Ecoli viability	AddAB phage OD	others
Cc1cc(/C=N/NC(=O)c2ccccc2F)c(C)n1-c1ccccc1	131*	4	-1	1	/	/	/	/	AddAB confirm=1;RecBCD counter=2;Bact viability=0
Oc1c(Br)cc(Br)cc1/C=N/Nc1ccc(Cl)nn1	0	0	1	-5	/	/	/	/
CCC(=O)c1cn(CC(=O)Nc2ccc(OC)cc2)c2ccccc12	13*	11*	14*	-10	/	3	6	5	AddAB confirm=12;RecBCD counter=11*;Bact viability=9
O=c1c(O)c(-c2cccs2)oc2ccccc12	23*	12*	25*	3	0.68	5	8	12	AddAB confirm=9;RecBCD counter=11*;Bact viability=4
CC(=O)c1ccc(NC(=S)NC(NC(=O)c2ccco2)C(Cl)(Cl)Cl)cc1 (stereo unspecified)	21*	17*	19*	-12	0.64	8	13	11	AddAB confirm=16*;RecBCD counter=15*;Bact viability=14
CC(=O)OCC1=C(C(=O)O)N2C(=O)C(NC(=O)c3ccc(F)cc3)C2SC1 (stereo unspecified)	0	2	0	-3	0.68	/	/	/
Cn1cnc(Sc2ncnc3nc[nH]c23)c1[N+](=O)[O-]	26*	11	17*	6	/	/	/	/	AddAB confirm=53*;RecBCD counter=10*;Bact viability=33*
Cc1[nH]nc(-c2cccnc2)c1N=NN(C)C	/	99*	/	142*	/	103*	104*	102*
COc1ccc(OCCCC(=O)ON=C(N)c2ccccc2C)cc1	-1	2	-1	-5	0.7	/	/	/
CCn1cc(C(=O)O)c(=O)c2cnc(N3CCN(C(=S)Nc4ccc(F)cc4)CC3)nc21	18*	-3	25*	/	0.6	/	/	/	AddAB confirm=25*;RecBCD counter=1;Bact viability=10
COc1nccnc1NS(=O)(=O)c1ccc(N=Cc2c(C)[nH]n(-c3ccccc3)c2=O)cc1	6	5	4	1	0.61	/	/	/
CCOC(=O)N/N=C(/C)c1ccc([N+](=O)[O-])o1	32*	8	30*	-14	/	/	/	/	AddAB confirm=101*;RecBCD counter=13*;Bact viability=39*
NC(=O)c1oc2ccccc2c1NC(=O)c1ccc([N+](=O)[O-])o1	99*	23*	99*	-3	0.49*	18*	22*	100*	AddAB confirm=101*;RecBCD counter=26*;Bact viability=101*
COc1ccc(C2CC(=O)C=C(c3cccc4c3sc3ccccc34)C2)cc1OC (stereo unspecified)	/	/	/	/	0.73	/	/	/
Cc1ccc(/C=N\NC(=O)c2ccc(Cn3cc(Br)c([N+](=O)[O-])n3)o2)o1	36*	13*	27*	5	/	6	9	44*	AddAB confirm=73*;RecBCD counter=9.4*;Bact viability=51*
NC(=S)NN=C1c2ccccc2-c2c(C(=O)O)cccc21	/	/	/	/	0.68	/	/	/
O=C(NN=Cc1ccc([N+](=O)[O-])cc1)c1ccc2nc[nH]c2c1	/	/	/	/	0.7	/	/	/
O=C1OC(CN2CCOCC2)CN1N=Cc1ccc([N+](=O)[O-])o1 (stereo unspecified)	98*	86*	99*	11	0.064*	64*	83*	100*	AddAB confirm=100*;RecBCD counter=81*;Bact viability=100*
FC(F)(F)c1ccc(NC(=S)NC2CCCCC2)cc1	10	15*	9	0	0.64	7	8	9
Nn1c(SCc2cccc(F)c2)nnc1-c1ccncc1	1	1	1	-5	0.63	/	/	/
CCN1C(=O)C2C(c3ccc(-c4cccc(Cl)c4)cc3)N[C@@](CC(C)C)(C(=O)OC)C2C1=O (stereo partly specified)	/	/	/	/	0.67	/	/	/
Cc1onc(-c2ccccc2)c1C(=O)NC(=S)NNC(=O)c1ccc(O)cc1O	20*	15*	20*	2	0.56	9	11	25*	AddAB confirm=13*;RecBCD counter=14*;Bact viability=18
